This is a sample that favours compounds with a hit; in the whole collection about 3.6% have one here.
mHTT-CaM PPI inh = mHTT-calmodulin interaction abrogation. AlphaScreen His-mHTT/GST-CaM binding, luminescence. inhibition, % at 15 µM. 190,000 tested, 3.6% active. P42858. AID 1671202;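 also: 0% = both proteins with DMSO and 100% = one protein alone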
Pf apPOL block = Pf-apPOL DNA polymerase inhibition | Recombinant Pf-apPOL, molecular beacon fluorescence, 1.5 h | inhibition, % at 10 µM | 210,000 tested, 0.25% active | AID 1794808
Starred values were filed as active, the others as inactive; i = inactive; . = no result given. Rule as the data show it: active = inhibition above about 50%; inactive = the rest.

SMILES | mHTT-CaM PPI inh | Pf apPOL block
Cc1cccc(N=Cc2cc(Cl)cc([N+](=O)[O-])c2O)c1 | 14 | -4
O=C(NCc1ccsc1)c1ccc(F)cc1Cl | -10 | -7
COc1ccccc1C/C(N)=N/OC(=O)c1ccc2c(c1)OCO2 | i | -3
N#CC1=C(N)SC(N)=C(C#N)C1c1ccc([N+](=O)[O-])cc1 | 6 | 1
COc1cccc2cc(C(=O)Nc3cc(C(F)(F)F)ccc3Cl)c(=O)oc12 | 0 | -2
CC12CC3CC(C1)CC(C(=O)O)(C3)C2 | -3 | -5
O=C(O)CCNc1ccc(Cl)cc1 | . | 3
COc1ccccc1OCC(=O)N1CCN(c2ccccc2OC)CC1 | 1 | 0
CCc1nnc(NC(=O)CSc2nc(N)c(C#N)cc2C#N)s1 | -2 | 3
COc1ccc(CNC(=O)c2cc3ccccn3c2)cc1 | 7 | 0
O=[N+]([O-])c1c(Cl)cc(O)c2c1C1C=CCC1C(c1ccccc1)N2 (configuration not stated) | 75* | 3
Cc1cccc(NC(N)=Nc2nc(C)cc(C)n2)n1 | 3 | 1
CC(=O)c1ccc(N=Cc2ccc(OCc3ccccc3)cc2)cc1 | -15 | 0
COC(=O)c1cc(Nc2cccc(OC)c2)c2cc(F)ccc2n1 | -13 | -3
COc1ccc(C(=O)N2CCCn3cc(-c4ccccc4)nc32)cn1 | 15 | -3
Cc1cc(C)cc(-n2nc3c(c2NC(=O)c2ccco2)CSC3)c1 | 65* | -10
Cc1ccccc1NC(=O)C1CCn2c(nc3ccccc32)C1 (configuration not stated) | -1 | -9
COCCc1nnc(NC(=O)C(c2ccccc2)c2ccccc2)o1 | 96* | -7
CCC(=O)N1CCCC(c2ccnc(Nc3ccccc3C)n2)C1 (configuration not stated) | 4 | -3
COc1ccc(C(=O)Nc2ccccc2-c2ccccc2NC(=O)c2ccc(OC)cc2)cc1 | 0 | 3
O=[N+]([O-])c1cc([N+](=O)[O-])c2cc(-c3ccco3)[nH]c2c1 | 53* | .
COc1cccc(NC(=O)C2CCCN(c3cn[nH]c(=O)c3)C2)c1 (configuration not stated) | 1 | -2
CCOc1cccc2c1OC(c1ccc(OC)cc1)N1N=C(c3ccc(C)o3)CC21 (configuration not stated) | 81* | -14
O=C1c2ccncc2C(=O)N1CO | . | -3
Cc1nc(CC(=O)NC2CCc3[nH]c4c(Cl)cccc4c3C2)c(C)s1 (configuration not stated) | 95* | -12
SMILES | mHTT-CaM PPI inh | Pf apPOL block
COc1ccc(NC(=O)CSc2nc3[nH]ncc3c(=O)n2-c2ccc(Cl)cc2)c(OC)c1 | 25 | -5
CCOc1ccc2sc(C=NCc3ccc(OC)cc3)c(O)c2c1 | 55* | 0
Cc1ccc(C)c(N2CCN(C(=O)C3CCC3)CC2)c1 | 0 | -4
N#CC1=C(N)Oc2n[nH]c(-c3ccccn3)c2C1c1cccc(F)c1 (configuration not stated) | 15 | 4
COCCCN1COc2ccc3c(=O)c(Oc4ccc(C(=O)OC)cc4)c(C)oc3c2C1 | 3 | -19
Clc1ccc(-c2csc(=Nc3ccccc3)n2CCCN2CCOCC2)cc1 | 98* | -6
O=C1C[C@H]2C=CCc3cccc(c32)CN1Cc1ccc(F)cc1 | 32 | -8
COc1cc(C=Nc2ccc(O)c(-c3nc4ccccc4s3)c2)ccc1O | 79* | 2
O=C(c1n[nH]c2ccccc12)N1CCc2nc3cc(-c4ccccc4)[nH]n3c(=O)c2C1 | 16 | 5
O=C(Nc1nc2ccccc2[nH]1)c1ccc(-n2ccnc2)nn1 | 94* | 0
O=C(C1CC1)N1CCc2cc(S(=O)(=O)Nc3ccc4c(c3)OCCO4)ccc21 | 11 | 1
Cc1ccc2[nH]c3c(cc(NCCO)c4c(=O)c5ccccc5c(=O)c43)oc2c1 | 18 | -3
COc1nc(Nc2ccc(Cl)cc2)nc(OC)n1 | 5 | -2
Cc1ccc(CN2CCCN(c3ncccc3-c3nc(C(C)C)no3)CC2)cc1 | -23 | 3
Cc1ccc(CC(=O)Nc2nnc(C3CC(=O)N(c4ccccc4)C3)o2)cc1 (configuration not stated) | 0 | -8
CN(C)c1ccc(C(=O)Nc2nc(C(C)(C)C)cs2)cc1[N+](=O)[O-] | 62* | -8
COc1ccccc1NC(=O)N1CCC2(CC1)Nc1cc(F)ccc1-n1cccc12 | 57* | -9
CC(=O)Nc1ccc2c(c1)C1C=CCC1C(c1ccc(Br)cc1)N2 (configuration not stated) | 86* | 73*
Cc1[nH]nc2c1C(c1ccco1)CC(c1ccco1)=C2 (configuration not stated) | 65* | .
CCCN1CCCc2cc(CCNC(=O)C(=O)Nc3cccc(SC)c3)ccc21 | 65* | -2
Cc1c(NS(=O)(=O)c2ccccc2)cc(C(C)C)c(O)c1Cl | -8 | -13
CC(C)NC(=O)c1ccc(OCC2CCN(C(=O)c3ccccc3Cl)CC2)cc1 | 12 | -2
O=C(CCCc1ccccc1)Nc1cccc([N+](=O)[O-])c1 | 4 | -4
Cc1cccc(-c2noc(-c3cccnc3N3CCC(C(=O)NCC4CCCO4)CC3)n2)c1 (configuration not stated) | -3 | -2
C[C@H](c1ccccc1)N1C[C@H](COCc2ccccc2)Oc2cc(N3CC[C@H](N(C)C)C3)ccc2S1(=O)=O | -11 | -5
SMILES | mHTT-CaM PPI inh | Pf apPOL block
CC(C)(C)C(=O)N1CCCC(c2ccnc(Nc3cccc(F)c3)n2)C1 (configuration not stated) | 78* | -3
CCCCOc1cc(OCCCC)c2c(C)c(CCC)c(=O)oc2c1 | -2 | 0
COc1ccc(NC(=O)C2CCCN(c3nccc4sc(C)cc34)C2)cc1OC (configuration not stated) | 71* | -4
CSc1ccc(C2C(C#N)=C(N)N(c3ncn[nH]3)C3=C2C(=O)CC(C)(C)C3)cc1 (configuration not stated) | 3 | 0
CN(C(=O)Cc1c(C(=O)O)[nH]c2ccc(Cl)cc12)c1ccc(Br)cc1 | 10 | 1
Cc1nc2ccc3nc(NC(=O)c4ccccc4[N+](=O)[O-])sc3c2s1 | 30 | 3
CCN(CC)S(=O)(=O)c1cc(C(=O)NC2CCCCC2)ccc1Cl | -5 | -2
CN(CC(=O)N1CCCCCC1)S(=O)(=O)c1ccc2[nH]c3c(c2c1)CCCC3 | 14 | -7
CC(=O)N1CCC(COc2ccc(C(=O)NC(C)C)cc2)CC1 | 6 | -4
COC(=O)COc1c(Br)cc(Br)cc1C(=O)OC | . | -24
Cc1cc(C2C(C#N)=C(N)N(c3cccnc3)C3=C2C(=O)CCC3)c(C)s1 (configuration not stated) | -2 | -4
CN(C)CCNC(=O)C1CCN(c2ccc3ccccc3c2)C1=O (configuration not stated) | 0 | -2
COc1ccc(NC(=O)c2ccccc2Br)cc1 | -2 | -9
COc1nn(C)cc1C(=O)N1CCC(C(=O)NCC2CCCO2)CC1 (configuration not stated) | -15 | -3
COc1cc(/C=C/c2ccc3cccc(O)c3n2)cc(OC)c1O | 74* | -2
O=C(COc1ccc(F)cc1)N1CCCC2(C1)Nc1ccccc1NC2=NC1CCCC1 (configuration not stated) | 86* | -4
CC1CCCN(c2cc(NCCCC(=O)O)c3c4c(onc24)-c2ccccc2C3=O)C1 (configuration not stated) | 77* | 0
COc1ccc(CN2CCC(=O)N([C@H](CO)Cc3ccccc3)CC2)cc1OC | 4 | -4
COc1ccc(S(=O)(=O)N2CCC(C(=O)Nc3cccc(C(C)=O)c3)CC2)cc1 | 10 | 99*

From PubChem BioAssay
